Results filed as inconclusive are left out. Calls of active or inactive are those of the source. Calls come from the whole dose curve; as a rule, active = well fitted inhibition curve with a large enough effect; inconclusive = small, poorly fitted or top-dose-only effect; inactive = flat fitted curve, though single readings scatter. *1 amine or outer side, *2 acyl side, *3 side chain or, on linkers, in order; H or OH if unused. Where a SMILES comes first, the peptide text is derived from it. Bridges are numbered along the chain shown (N, C = ends). [ ]: non-standard residue; d: D form. The star is where a group is joined. ξ: configuration not given here. X10 = NC1=NCCC(C(N[*:1])C(=O)[*:2])N1; ΔAla(3-NHCONH2) = NC(=O)NC=C(N)C(=O)O; ξβ3hOrn = NCCCC(N)CC(=O)*; Dap = NC[CH](N)C(=O)O
Tested on: HaCat
Assay: Cytotoxic Profiling of Annotated Libraries Using Quantitative High-Throughput Screening (AID 1296008); note: nearly all actives have a fitted effect of over 60% in size
Details: Five cell lines viability, CellTiter-Glo ATP luminescence, 48-72 h; max response: stronger effect = lower value
Summary of the method: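 Compounds were pin-transferred onto cells and incubated 48 or 72 hr at 37 degree Celsius, 95% humidity. CellTiter-Glo was added, plates sat 10 min at room temperature, then ATP-coupled luminescence was imaged as the viability read-out.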
% is set by controls: 0 for no effect and ±100 for the full control effect.

Row | SMILES | max response
1 | CC(C)C[C@@H]1[C@H](c2ccccc2)OC(=O)N1CCCN1CCCCCC1 | -13.9% (inactive)
2 | CCOC(=O)CN1CCCC1=O | -7.15% (inactive)
3 | CCOC(=O)C(=O)c1csc(NC=O)n1 | 4.32% (inactive)
4 | N[C@@H](Cc1cc(I)c(O)c(I)c1)C(=O)O | 4.36% (inactive)
5 | CCOC(=O)Oc1ccc(CCNC(=O)[C@H](CCSC)NC(C)=O)cc1OC(=O)OCC | -20.7% (inactive)
6 | C#CC(C)(CC)OC(=O)c1ccccc1C(=O)O (centres undefined) | -2.23% (inactive)
7 | CCCOc1ccc2c(c1)CC[C@@H]1[C@@H]2CC[C@]2(C)C(OC)CC[C@@H]12 (some centres undefined) | 2.29% (inactive)
8 | CC(C)(C)C1CCC(CC2=C(O)c3ccccc3C(=O)C2=O)CC1 (centres undefined) | -2.75% (inactive)
9 | CN1Cc2cc(C(=O)N3CCC(C4CCNCC4)CC3)ccc2NC(CC(=O)O)C1=O (centres undefined) | -7.2% (inactive)
10 | O=C(O)C1CCC1 | 1.71% (inactive)
11 | NCCCC(N)CC(=O)NCC1NC(=O)C(CO)NC(=O)C(N)CNC(=O)C(C2CCN=C(N)N2)NC(=O)C(=CNC(N)=O)NC1=O (stereo not drawn) (H-[Dap]S[Dap](ξβ3hOrn)[ΔAla(3-NHCONH2)][X10]; lactam 1-C; configuration not given here) | -10.9% (inactive)
12 | Nc1ccc(C(=O)OCC(O)CO)cc1 (centres undefined) | -8.17% (inactive)
13 | Cc1ccccc1C(=O)N1CC/C(=N\OS(=O)(=O)O)c2ccc(Cl)cc21 | -13.2% (inactive)
14 | Cn1cc(S(C)=O)c(=O)c2ccc(F)cc21 (centres undefined) | -31% (inactive)
15 | O=C(CS(=O)Cc1ccco1)NC/C=C\COc1cc(CN2CCCCC2)ccn1 (centres undefined) | -5.87% (inactive)
16 | Cn1c(=O)c2c(ncn2CC(=O)O)n(C)c1=O | -42.3% (inactive)
17 | Oc1cccc2[nH]ccc12 | -5.11% (inactive)
18 | CC(C)C(=O)Nc1cccc(C2CN3CCSC3=N2)c1 (centres undefined) | -7.7% (inactive)
19 | CCOC(=O)C(=O)CCCCCCl | -12.5% (inactive)
20 | CNC[C@H](O)[C@@H](O)[C@H](O)[C@H](O)CO | -3.04% (inactive)

Row | SMILES | max response
21 | CC(C)CCCC(C)NCCC(C)C (centres undefined) | 3.37% (inactive)
22 | CCc1cccc2c(CCO)c[nH]c12 | 2.18% (inactive)
23 | Clc1ccc2c(c1)Nc1ccccc1S2 | -13.4% (inactive)
24 | CN1C(=O)c2ccccc2C1=O | -13.2% (inactive)
25 | CC(=O)N(CC(=O)N(C)C)c1ccccc1 | -4.61% (inactive)
26 | CC(=O)OC[C@H]1O[C@@H](OC(C)=O)[C@H](OC(C)=O)[C@@H]1OC(C)=O | 2.57% (inactive)
27 | C/C(=C1\CCOC(=O)S1)N(C=O)Cc1cnc(C)nc1N | 0.182% (inactive)
28 | Cc1cc(=O)oc2cc(O[C@@H]3SC[C@@H](O)[C@H](O)[C@H]3O)ccc12 | 4.75% (inactive)
29 | Fc1ccc(C(c2ccc(F)cc2)N2CCNCC2)cc1 | -17.9% (inactive)
30 | NC(=O)NS(=O)(=O)c1ccc(Cl)cc1 | 0.84% (inactive)
31 | NC(=O)COCCN1CCN(C(c2ccccc2)c2ccc(Cl)cc2)CC1 (centres undefined) | -16.4% (inactive)
32 | CC1(C)O[C@@H]2C[C@H]3[C@@H]4CCC5=CC(=O)C=C[C@]5(C)[C@@]4(F)[C@@H](O)C[C@]3(C)[C@]2(C(=O)CO)O1 | -7.17% (inactive)
33 | COC(=O)c1ccc(NC(C)=O)cc1OC | -9.21% (inactive)
34 | O=C(O)CCCC[C@@H]1SC[C@@H]2NC(=O)N[C@@H]21 | 4.46% (inactive)
35 | O=C(O)CCC(=O)OC[C@@H](NC(=O)C(Cl)Cl)[C@H](O)c1ccc([N+](=O)[O-])cc1 | 0.154% (inactive)
36 | C[C@H]1C[C@H](O)c2ccsc2S1(=O)=O | 2.62% (inactive)
37 | [O-][n+]1cccc(/C(Cl)=N/OC[C@@H](O)CN2CCCCC2)c1 | 2.38% (inactive)
38 | CCOC(=O)c1ccc(OCCN2C[C@H](O)[C@@H](O)[C@H](O)[C@H]2CO)cc1 | -6.67% (inactive)
39 | CCCCOC(=O)CCCCCCCCC(=O)OCCCC | -1.87% (inactive)

From PubChem BioAssay (NCATS)
